A short description of test [1]: qHTS profiling for inhibitors of Plasmodium falciparum (3D7) proliferation (AID 743322; call rule not given here;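 also: infected erythrocytes exposed to compound for 72 h before lysis; 100% = DMSO vehicle wells and 0% = 0.29 µM artemisinin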). The following applies: P. falciparum 3D7 proliferation; at 28.7 µM (top of the series) unless noted. An outline of the steps: (§1)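 Parasite DNA was quantified by SYBR Green I fluorescence (ex 485, em 535 nm) after overnight lysis in saponin/Triton buffer at room temperature. Cultures at 0.3% parasitemia and 2.5% hematocrit were first exposed to compound for 72 h at 37 C; signals were normalised to artemisinin (0.29 uM) and vehicle wells.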

Test [2] is described as follows: qHTS profiling for inhibitors of Plasmodium falciparum (DD2) proliferation (AID 743323; call rule not given here). The following applies: lower = more inhibition; at 28.7 µM (top of the series) unless noted. In a few lines: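 SYBR Green fluorescence (ex 485, em 535 nm) of lysed cultures gives parasite DNA content; wells normalized to artemisinin (0.29 uM) and DMSO controls. Infected red cells: 0.3% parasitemia, 2.5% hematocrit, 72 h, 37 C.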

Test [3] is described as follows: qHTS profiling for inhibitors of Plasmodium falciparum (HB3) proliferation (AID 743324).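 Also: 100% = DMSO vehicle wells and 0% = artemisinin-treated control wells.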 The following applies: Plasmodium falciparum HB3 blood-stage proliferation; at 28.7 µM (top of the series) unless noted. In a few lines: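 SYBR Green fluorescence (485 ex/535 em) of lysed cultures, incubated overnight at room temperature in the dark, quantifies parasite DNA. Infected erythrocytes at 0.3% parasitemia and 2.5% hematocrit were exposed 72 h; values normalized to DMSO and 0.29 uM artemisinin controls.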
For orientation: Quantitative high-throughput screening tests each substance at several concentrations.

Test [4] in a line: qHTS assay for cell viability of HEK293 cells (AID 743288). Also: % is scaled to controls: 0 for no effect and ±100 for the full control effect; nearly all actives have a fitted effect of over 50% in size. The conditions noted are these: ATP luminescence (CellTiter-Glo), 18 h, stronger effect = lower value. In a few lines:
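Steps: plate 2,000 parental HEK293 cells per well; incubate ≥5 h, 37 C; add compounds in DMSO; incubate 18 h, 37 C; add CellTiter-Glo; wait 30 min at room temperature; read luminescence.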

Test [5] can be described thus: qHTS assay for cell viability of the p53RE-bla HCT-116 cell line (AID 743292). Also: % is scaled to controls: 0 for no effect and ±100 for the full control effect; nearly all actives have a fitted effect of over 55% in size. In a few lines: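 Luminescent ATP quantitation (CellTiter-Glo) served as the viability read-out; reagent was added after 16 h compound exposure at 37 C and read after 30 min at room temperature. Cells: p53RE-bla HCT-116, 4,000 per well.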
Test [6] can be described thus: qHTS profiling of the MIPE4 collection as inhibitors of Plasmodium falciparum (3D7) proliferation (AID 743344; call rule not given here;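 also: scaled between DMSO vehicle wells and 0.29 µM artemisinin as full inhibition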). The conditions noted are these: P. falciparum 3D7 in erythrocytes, SYBR Green DNA fluorescence, 72 h; at 28.5 µM (top of the series) unless noted. An outline of the steps:
as §1

Test [7] is described as follows: qHTS profiling of the MIPE4 collection as inhibitors of Plasmodium falciparum (DD2) proliferation (AID 743345; call rule not given here). The following applies: P. falciparum Dd2 in erythrocytes, SYBR Green DNA, 72 h; at 28.5 µM (top of the series) unless noted. An outline of the steps: as §1
Test [8] in a line: qHTS profiling of the MIPE4 collection as inhibitors of Plasmodium falciparum (DD2) proliferation (Rep 2) (AID 743346; call rule not given here). The conditions noted are these: P. falciparum Dd2 in erythrocytes, SYBR Green DNA, 72 h; at 28.5 µM (top of the series) unless noted. In a few lines: as §1
Test [9] can be described thus: qHTS profiling of the MIPE4 collection as inhibitors of Plasmodium falciparum (HB3) proliferation (AID 743347; call rule not given here;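 also: plate controls were DMSO vehicle wells for no effect and artemisinin wells for full effect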). The following applies: P. falciparum HB3 in erythrocytes, SYBR Green DNA, 72 h; at 28.5 µM (top of the series) unless noted. In a few lines:
as §1

The nature of test [10]: qHTS Assay for Identifying Gametocytocidal Compounds (AID 743244). Also: potency is read from the fitted curve at half-maximal effect.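 As to max response: % is scaled to controls: 0 for no effect and ±100 for the full control effect; actives lower the fluorescent signal which means gametocytes are killed.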 The conditions noted are these: P. falciparum 3D7 stage III-V gametocytes, alamarBlue, 72 h; max response: stronger effect = lower value. An outline of the steps: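 Using 20,000 stage III–V 3D7 gametocytes per well, compounds were incubated 72 h under 37 °C/5% CO2. Viability was then assessed by 24 h alamarBlue reduction, measured fluorometrically at 525/598 nm.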

Values joined by “and” are separate entries in the source; they are usually repeats but may differ in a detail not shown here. Identical values can stand only once. Results filed as inconclusive are left out. Active and inactive are the calls of the source. Unless noted, calls follow the shape of the dose curve; as a rule, active = well fitted curve in the direction sought with a large enough effect; inconclusive = small, poorly fitted or top-dose-only effect, or another doubt; inactive = no such curve, though single readings can be large; an effect the other way counts as inactive or inconclusive.

For the molecule `CCCCCCCCCCCCCCCCCCOP(=O)([O-])OC1CC[N+](C)(C)CC1`, the remaining parasite growth % (stronger effect = lower value) in test [1] turned out to be 98.6% [at 18.4 µM]. For the same molecule, the activity, percent of control in test [2] was determined as 114% [at 18.4 µM]. Moreover, the remaining proliferation (% of control), lower = more inhibition in test [3] was 112% [at 18.4 µM].
With `CCOc1ccc2c(c1)C(C)=CC(C)(C)N2`, in [4], the max response was -17.1% (inactive) and -27.7% (inactive). Moreover, in test [5], the result was inactive.
On to `Nc1ccn([C@H]2CS[C@@H](CO)O2)c(=O)n1`, for which the max response in [4] is -4.28% (inactive). Besides, the molecule was classed as inactive in test [5].
`CCN(CC)Cc1cc(Nc2ccnc3cc(Cl)ccc23)ccc1O`: the remaining parasite growth % (stronger effect = lower value) in test [1] was 1.29% [at 9.63 µM]. In test [2], the activity, percent of control was determined as 2.43% [at 9.63 µM]. In [6], this molecule came in with a parasite growth, % of DMSO control of 4.69% [at 9.64 µM]. Moreover, in [7], the parasite growth remaining, % of DMSO control (lower = more inhibition) came out at 9.46% [at 9.64 µM]. This molecule also registered a parasite growth, % of control (lower = inhibition) in test [8] of 11.1% [at 9.64 µM]. Besides, in test [9], the growth, % of control was found to be 3.47% [at 9.64 µM].
Regarding `CCCCC/C=C\C/C=C\CCCCCCCC(=O)O`, the max response is 0.52% (inactive) in [10]; -9.3% (inactive) and -9.38% (inactive) in test [4]. The outcome in test [5] was inactive.
In test [6], `CCOC(=O)C1=C(C)NC(C)=C(C(=O)OCC)C1c1ccccc1C=CC(=O)OC(C)(C)C` returned a parasite growth, % of DMSO control of 6.3%. In test [7], this molecule had a parasite growth remaining, % of DMSO control (lower = more inhibition) of 7.86%. Moreover, the parasite growth, % of control (lower = inhibition) in test [8] was 19.9%. Also, in test [9], the growth, % of control was 11.8%.
Consider `CCOC(C)=O`, for which the figures for the max response in [10] and in [4] were 12.9% (inactive) and 2.28% (inactive), respectively. The call in test [5] was inactive.
With `CCC1(O)CC2CN(CCc3c([nH]c4ccccc34)[C@@](C(=O)OC)(c3cc4c(cc3OC)N(C=O)[C@H]3[C@](O)(C(=O)OC)[C@H](OC(C)=O)[C@]5(CC)C=CCN6CC[C@]43[C@@H]65)C2)C1` (stereo not given in full), the max response in test [10] was -18.4% (inactive). In addition, the remaining parasite growth % (stronger effect = lower value) in [1] was determined as 8.01%. The activity, percent of control in test [2] turned out to be 13.7%. For the same molecule, in test [3], the remaining proliferation (% of control), lower = more inhibition was found to be 8.78%.
In the case of `CCC1(Cc2ccc(N)cc2)CCC(=O)NC1=O` (stereo not given), the max response in test [10] was 9.55% (inactive). For the same molecule, the remaining parasite growth % (stronger effect = lower value) in test [1] is 99.6% [at 57.5 µM]. Further, the activity, percent of control in test [2] turned out to be 97.2% [at 57.5 µM]. Moreover, the remaining proliferation (% of control), lower = more inhibition in [3] amounted to 89.8% [at 57.5 µM].
In the case of `C=C1C(=CC=C2CCC[C@@]3(C)[C@@H]2CC[C@H]3[C@H](C)CCCC(C)C)C[C@@H](O)C[C@@H]1O`, the parasite growth, % of DMSO control in test [6] is 22.5%. The parasite growth remaining, % of DMSO control (lower = more inhibition) in test [7] was 65.2%. In [8], this molecule gave a parasite growth, % of control (lower = inhibition) of 29.8%. Also, the growth, % of control in test [9] was found to be 19.8%.
With `CCOc1cc2ncc(C#N)c(Nc3ccc(OCc4ccccn4)c(Cl)c3)c2cc1NC(=O)/C=C/CN(C)C`, the remaining parasite growth % (stronger effect = lower value) in test [1] is -0.375%. Moreover, in test [2], the activity, percent of control turned out to be 5.17%. Further, the remaining proliferation (% of control), lower = more inhibition in test [3] is -0.513%.
Consider `CC1(C)C(C=C(Cl)Cl)C1C(=O)OCc1cccc(Oc2ccccc2)c1` (stereo not given), for which the values for the max response in test [10] and in [4] were -8.09% (inactive) and -9.26% (inactive) [middle of 4 runs], respectively. Also, the outcome in test [5] was inactive.
With `CNC1CCN(C(Cc2cccc(-c3ccncc3)c2)C(=O)c2sc3c(F)ccc(F)c3c2Cl)CC1` (stereo not given), the remaining parasite growth % (stronger effect = lower value) in test [1] was found to be 0.218%. Further, in [2], the activity, percent of control worked out at 0.386%. In addition, the remaining proliferation (% of control), lower = more inhibition in [3] is -0.323%.
In the same order, the values of `CN(NC(=O)CC(=O)NN(C)C(=S)c1ccccc1)C(=S)c1ccccc1` are 2.19% [at 57.5 µM], 4.04% [at 57.5 µM] and 5.46%.
On to `CCCC(=O)O[C@]1(C(=O)CCl)[C@H](C)C[C@@H]2[C@H]3CCC4=CC(=O)C=C[C@]4(C)[C@@]3(F)C(=O)C[C@@]21C`, for which the remaining parasite growth % (stronger effect = lower value) in [1] was found to be 0.271%. In addition, in test [2], the activity, percent of control was found to be 1.4%. Moreover, the remaining proliferation (% of control), lower = more inhibition in [3] amounted to 1.97%. Further, the parasite growth, % of DMSO control in test [6] was 7.36%. In test [7], this molecule came in with a parasite growth remaining, % of DMSO control (lower = more inhibition) of 7.93%. This molecule displayed a parasite growth, % of control (lower = inhibition) in test [8] of 32.4%. Further, in test [9], the growth, % of control is 7.79%.
For `CC[C@@H](C(=O)O)C1CC[C@H](C)C([C@@H](C)[C@H](O)[C@H](C)C(=O)[C@H](CC)C2O[C@]3(C=C[C@@H](O)[C@]4(CC[C@@](C)(C5CC[C@](O)(CC)[C@H](C)O5)O4)O3)[C@H](C)C[C@@H]2C)O1` (stereo not given in full), the remaining parasite growth % (stronger effect = lower value) in [1] was -3.05%. Moreover, in test [2], the activity, percent of control was -0.726%. The remaining proliferation (% of control), lower = more inhibition in test [3] is -1.24%.
On to `CC(C)=O`, for which the max response in test [10] is -8.02% (inactive); in test [4] it was -4.51% (inactive). Moreover, in test [5], the outcome was inactive.
As to `Cc1ccccc1`, the max response in test [10] is 2.65% (inactive); in test [4], 1.99% (inactive) and 6.48% (inactive). In addition, in [5], the call was inactive.
For the molecule `CCCCC(CC)COC(=O)CC(C(=O)OCC(CC)CCCC)S(=O)(=O)O` (stereo not given), the max response in test [10] is -7.18% (inactive) and 8.87% (inactive); in [4], -6.91% (inactive). The molecule was called inactive in test [5].
As for `COC(=O)C1=C(C)NC(C)=C(C(=O)OCCCN2CCC(c3ccccc3)(c3ccccc3)CC2)[C@H]1c1cccc([N+](=O)[O-])c1`, the Potency in test [10] is 14.8 µM (active). The remaining parasite growth % (stronger effect = lower value) in [1] is -1.45%. Further, the activity, percent of control in test [2] is -0.102%. The remaining proliferation (% of control), lower = more inhibition in test [3] was -0.517%.
